# Experimental data: PMC4336329 (PLoS ONE, 2015)
# Among all 310,000 compounds or so, about 14,000 (4.5%) showed an effect of 50% or more. Effects have a minus sign here. The sample as a whole holds a higher share of strong results than the screen did.
# Target: human ether-à-go-go-related gene (hERG) potassium channel (human, UniProt Q12809)
# Experiment: primary screen, population patch clamp on CHO cells stably expressing hERG; higher = less effect of the substance
# 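Further: peak tail current of the secondary pulse compared with the same well before compound.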
# Sequence of human ether-à-go-go-related gene (hERG) potassium channel (Q12809 whole entry, looked up): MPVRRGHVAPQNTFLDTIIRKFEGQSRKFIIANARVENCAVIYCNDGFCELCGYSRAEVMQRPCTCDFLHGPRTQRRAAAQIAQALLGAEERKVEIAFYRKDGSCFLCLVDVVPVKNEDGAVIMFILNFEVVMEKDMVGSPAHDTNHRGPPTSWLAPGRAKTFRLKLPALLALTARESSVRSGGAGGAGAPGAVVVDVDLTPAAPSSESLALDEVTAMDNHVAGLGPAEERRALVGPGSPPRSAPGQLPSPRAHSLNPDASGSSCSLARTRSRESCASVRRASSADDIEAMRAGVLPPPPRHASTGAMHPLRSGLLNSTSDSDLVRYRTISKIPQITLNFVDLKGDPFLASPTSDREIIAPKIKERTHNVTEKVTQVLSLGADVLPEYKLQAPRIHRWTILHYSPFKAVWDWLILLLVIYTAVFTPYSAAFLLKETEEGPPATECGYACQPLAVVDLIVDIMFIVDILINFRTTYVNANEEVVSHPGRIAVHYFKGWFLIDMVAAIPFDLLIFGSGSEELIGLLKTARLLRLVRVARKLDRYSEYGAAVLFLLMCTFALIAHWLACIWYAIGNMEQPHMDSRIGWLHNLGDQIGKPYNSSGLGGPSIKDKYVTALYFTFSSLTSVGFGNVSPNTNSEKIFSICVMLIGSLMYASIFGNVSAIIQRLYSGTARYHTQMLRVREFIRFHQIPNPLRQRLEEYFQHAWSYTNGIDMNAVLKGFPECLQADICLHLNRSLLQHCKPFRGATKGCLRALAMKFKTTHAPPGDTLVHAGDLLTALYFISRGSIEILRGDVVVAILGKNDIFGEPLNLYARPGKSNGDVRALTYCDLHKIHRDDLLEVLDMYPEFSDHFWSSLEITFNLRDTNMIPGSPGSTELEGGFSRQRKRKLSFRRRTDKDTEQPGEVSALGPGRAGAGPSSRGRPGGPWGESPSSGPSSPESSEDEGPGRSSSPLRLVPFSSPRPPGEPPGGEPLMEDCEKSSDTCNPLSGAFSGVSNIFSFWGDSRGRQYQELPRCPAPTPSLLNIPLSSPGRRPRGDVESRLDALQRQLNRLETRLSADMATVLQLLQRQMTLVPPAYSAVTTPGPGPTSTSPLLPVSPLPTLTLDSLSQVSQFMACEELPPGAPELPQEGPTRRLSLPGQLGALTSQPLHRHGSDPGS
row,SMILES,"hERG current change (%, negative = inhibition) at 10uM [%]"
1,CN1CCc2nc3sc(C(=O)NC4CC4)c(N)c3cc2C1,9.22
2,CSCC[C@H](NC(=O)OC(C)(C)C)c1nnc(SCc2ccc(F)cc2)o1,-46.2
3,CCOC(=O)c1ccccc1NC(=O)c1c(F)c(F)c(F)c(F)c1F,10.2
4,CC1=C[C@H]2OC(=O)[C@@H](C)[C@H]2C[C@@H]2[C@H]1C[C@@H](O)[C@@]2(C)O,6.22
5,CCCCN(CCCC)CCNC(=O)CN1C(=O)COc2ccc(S(=O)(=O)N3CCOCC3)cc21,-42.3
6,CCCc1nnc(NC(=O)CN2CCN(C)CC2)s1.Cl,-1.91
7,C/C(=N\NC(=S)NCc1ccccc1)c1ccc(Br)cc1,22.8
8,COc1cccc(OCC(O)CN2CCN(c3ccccc3)CC2)c1.Cl (centres unmarked),-43.4
9,CC(C)C(=O)N/N=C/c1ccc(OCc2ccccc2)cc1,17.8
10,COC(=O)c1ccccc1S(=O)(=O)N1CCC(C(=O)N2CCC2)CC1,3.96
11,Cc1cccc(-c2nc3c(c(=O)c4ccccc4n3C)c(=O)n2-c2ccccc2)c1,14
12,S=C1NC[C@H](Cc2cccc3ccccc23)N1CC1CCCCC1,10.3
13,OCC(Cc1ccccc1)Nc1c2ccccc2nc2ccccc12 (centres unmarked),-71.2
14,CCN(C(=O)CN1CCN(c2cccc(C(F)(F)F)c2)CC1)c1c(N)n(Cc2ccccc2)c(=O)[nH]c1=O,-20.3
15,COc1ccc(NC(=O)c2ccc(-c3ccc([N+](=O)[O-])cc3)o2)cc1,-33.1
16,CCN(CC)c1ncnnc1-c1ccccc1,15.9
17,CCN(CC)c1cc(C)c2cc(NC(=O)c3ccccc3OC)ccc2n1,-18.6
18,Cc1ccc(Cn2c(N3CCCCCC3)nc3c2c(=O)[nH]c(=O)n3C)cc1,0.362
19,CCOC(=O)C1(CCOC)CCN(C(=O)Cc2ccc3ccccc3c2)CC1,-0.72
20,O=C(Nc1ccccc1C(=O)Nc1ccccn1)c1cccc([N+](=O)[O-])c1,-58.2
21,COC(=O)C(Cc1c[nH]c2ccccc12)NC(=O)c1cncc(Br)c1 (centres unmarked),1.85
22,CN(C)c1ccc(/C=N/N(CCO)C2=NS(=O)(=O)c3ccccc32)cc1,21.8
23,OCC1(Cc2ccccc2)CCN(Cc2cccc(F)c2F)CC1,-11.3
24,O=c1[nH]c2ccccc2nc1-c1cccs1,1.66
25,Cc1ccc(N2CC(C(=O)Nc3nccs3)CC2=O)cc1 (centres unmarked),-5.15
26,Cc1ccc(S(=O)(=O)NN=C2CCC(C(C)(C)C)CC2)cc1[N+](=O)[O-] (centres unmarked),-8.37
27,Cc1ccc(CN2CCC(n3nccc3NC(=O)c3ccccc3C)CC2)o1,-25.9

row,SMILES,"hERG current change (%, negative = inhibition) at 10uM [%]"
1,CCOc1ccc(NCc2cccn2-c2nnc(N3CCC(C(=O)NCCCN4CCCCC4CC)CC3)s2)cc1 (centres unmarked),-68
2,Cc1nc2n(n1)C(c1ccccc1)C1=C(CC(c3ccco3)CC1=O)N2 (centres unmarked),11.4
3,Br.CCn1c(=N)n(CC(=O)c2ccc(OC)cc2)c2ccccc21,-18.6
4,Cc1nc([N+](=O)[O-])c(N2CCOCC2)n1Cc1ccccc1,9.64
5,COC(=O)CSc1nnc(-c2ccoc2C)n1-c1ccc(OC)cc1,-18.3
6,O=C(c1cc(F)ccc1F)C1CCCN(CCCc2ccccc2)C1 (centres unmarked),-73.2
7,Nc1c(Cl)cc(-c2cn(CCC(=O)O)c(-c3ccc(Cl)nc3)n2)cc1Cl,20.4
8,Cc1c(CN2CCC(CO)(CCOc3ccccc3)CC2)[nH]c2c(Cl)cccc12,-60.5
9,Cc1occc1-c1nnc(SCC(=O)Nc2ccccc2)n1CCc1ccccc1,-67
10,CCCCC[C@H]1CN(CCCC)C(=O)[C@@H]1CC(=O)NCc1ccccc1,-73.5
11,O=C(Nc1ccc(F)c(Cl)c1)C1CCCC1,25.2
12,O=C(C1=C[C@H](C2CC2)C[C@H](OCc2ccc(CO)cc2)O1)N1CCN(Cc2ccccc2)CC1,-62.7
13,Cc1nc2cc(-c3ccc(Cl)cc3)nn2c(C)c1CCC(=O)NCc1ccco1,-41.9
14,COc1ccc2nc(N3CCCC(C(=O)NCCCN4CCN(C)CC4)C3)sc2c1 (centres unmarked),1.67
15,Cc1cccc(CSc2nnc([C@@H]3CCCN3C(=O)OC(C)(C)C)o2)c1,4.85
16,O=C(/C=C/c1cccc(F)c1)N1CCc2ccccc21,4.51
17,Cc1ccc(OCC(=O)N2CCN(CC3CC4C=CC3C4)CC2)cc1.O=C(O)C(=O)O (centres unmarked),-24.3
18,O=[N+]([O-])c1cc2c(cc1[N+](=O)[O-])OCCOCCOCCOCCO2,-59.3
19,O=C(COC(=O)c1ccc[nH]c1=O)NC1CCCCCC1,46.2
20,C=CCn1cc(C(=O)NCc2cccnc2)c(=O)c2cc(S(=O)(=O)N(CC)CC)ccc21,-74.4
21,CC(C)(C)c1nc(CN2CCCCC2)cc(CN2CCCCC2)c1O,-24.2
22,COc1ccccc1OCCCCN1CCCCC1,-1.89
23,O=C(O)C(=O)O.O=S(=O)(c1ccc(F)cc1)N1CCC(N2CCCCCC2)CC1,-26.3
24,CCOCCCNC(=O)CN1C(=O)COc2ccc(S(=O)(=O)N3CCC(C)CC3)cc21,6.25
25,OC(COCc1ccco1)CN1CCN(C(c2ccccc2)c2ccccc2)CC1 (centres unmarked),-73.4
26,O=C(c1ccc(Cl)cc1)C1CCCN(C(=O)/C=C/c2ccccn2)C1 (centres unmarked),-51.9
